High-throughput results (PubChem)
Compounds with a hit are over-represented: about 2.9% of the library has one in this group of screens.
MITF TRPM1 inh – MITF TRPM1 promoter inhibition in SK-MEL-5 cells | inhibition, % at 12.5 µM | SK-MEL-5 TRPM1 promoter luciferase, 24 h | hit rate 0.83% among 330,000;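 active means mean inhibition across replicates of 60% or more, whatever share of single replicates reaches that level; inconclusive means some that reach 60%, reason not given; inactive means mean inhibition across replicates below 60%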
Wnt bcat act – activators of Wnt/beta-catenin signaling; activation, % at 9.35 µM; hit rate 1.2% among 300,000; Wnt/beta-catenin reporter cell assay, activator, plate reader; in the data active means activation above about 30%, passing the limit was not always enough; inconclusive means no clear call, values can overlap the other calls;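 further: 0% = neutral control wells and 100% = positive control wells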
MITF act – MITF TRPM1 promoter activation in melanoma cells. SK-MEL-5 TRPM1-promoter luciferase, 24 h; % of positive control, neutral wells = 0. activation, % at 12.5 µM. hit rate 0.75% among 300,000. AID 588334;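 active means mean activation of at least 80% with every replicate also reaching 80%; inconclusive means mean reaches 80% but some replicate falls short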;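 further: 0% = neutral control wells and 100% = parthenolide positive control wells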
PfHsp90 yeast 2 – growth inhibition of yeast expressing Plasmodium Hsp90; hit rate 0.32% among 310,000; inhibition, % at 9.4 µM; S. cerevisiae expressing PfHsp90, BacTiter-Glo ATP, 48 h; yeast lacking PDR1 and PDR3 efflux regulators;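 active means every replicate shows inhibition above about 80%, whatever the replicate mean, limit read from the data; inconclusive means mean inhibition reaches the set limit but some replicate falls short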;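 further: 0% = DMSO neutral controls and 100% = 20 µM radicicol positive controls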
NSD2 HMT inh – blocks human histone methyltransferase NSD2. O96028. NSD2 peptide methylation, AlphaScreen, 120 min. inhibition, % at 12.5 µM. hit rate 0.54% among 310,000; in the data active means inhibition above about 50%
Target sequence (O96028 whole entry, looked up): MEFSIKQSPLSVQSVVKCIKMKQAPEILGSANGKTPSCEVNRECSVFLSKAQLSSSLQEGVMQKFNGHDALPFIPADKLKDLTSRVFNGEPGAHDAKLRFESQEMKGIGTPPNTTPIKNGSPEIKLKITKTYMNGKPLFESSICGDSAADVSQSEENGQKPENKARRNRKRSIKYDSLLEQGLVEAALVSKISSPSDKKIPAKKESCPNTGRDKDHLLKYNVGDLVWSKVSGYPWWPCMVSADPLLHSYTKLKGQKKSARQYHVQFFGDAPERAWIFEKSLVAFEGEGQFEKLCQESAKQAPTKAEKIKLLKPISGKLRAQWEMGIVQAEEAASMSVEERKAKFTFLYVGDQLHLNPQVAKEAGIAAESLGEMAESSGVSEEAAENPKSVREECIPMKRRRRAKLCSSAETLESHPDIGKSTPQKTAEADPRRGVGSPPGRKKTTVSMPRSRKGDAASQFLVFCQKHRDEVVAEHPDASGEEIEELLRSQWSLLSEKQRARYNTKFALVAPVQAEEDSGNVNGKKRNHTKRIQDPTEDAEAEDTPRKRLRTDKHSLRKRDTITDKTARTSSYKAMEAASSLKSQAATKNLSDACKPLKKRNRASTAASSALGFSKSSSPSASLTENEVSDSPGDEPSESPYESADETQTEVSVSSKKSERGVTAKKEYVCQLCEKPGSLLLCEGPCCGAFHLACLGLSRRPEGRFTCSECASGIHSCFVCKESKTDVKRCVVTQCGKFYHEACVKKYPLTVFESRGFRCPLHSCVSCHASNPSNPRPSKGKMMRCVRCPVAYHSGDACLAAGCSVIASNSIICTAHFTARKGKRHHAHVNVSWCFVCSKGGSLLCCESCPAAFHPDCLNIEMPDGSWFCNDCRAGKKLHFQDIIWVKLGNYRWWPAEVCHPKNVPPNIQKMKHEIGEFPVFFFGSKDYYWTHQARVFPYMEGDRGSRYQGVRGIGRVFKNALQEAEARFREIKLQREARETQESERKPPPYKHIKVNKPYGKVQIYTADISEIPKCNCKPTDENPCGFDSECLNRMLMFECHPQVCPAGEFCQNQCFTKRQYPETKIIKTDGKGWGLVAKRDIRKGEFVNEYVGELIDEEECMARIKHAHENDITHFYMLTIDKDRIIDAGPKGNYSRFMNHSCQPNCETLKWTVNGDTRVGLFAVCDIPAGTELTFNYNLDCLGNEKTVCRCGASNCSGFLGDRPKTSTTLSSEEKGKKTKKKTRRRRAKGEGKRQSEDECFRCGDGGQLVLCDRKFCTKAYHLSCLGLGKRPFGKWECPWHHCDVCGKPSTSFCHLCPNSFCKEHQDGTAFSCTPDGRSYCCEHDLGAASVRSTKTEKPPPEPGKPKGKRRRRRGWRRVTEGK
Glyco luc inh – N-linked glycosylation inhibition; hit rate 0.23% among 360,000; D54 ERlucT glycosylation luciferase reporter, 24 h; percent of 100 nM tunicamycin response; AID 588692; reporter increase, % at 12.5 µM;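 active means mean luciferase reporter signal, scaled so untreated is 0 and the glycosylation-blocking control 100, at or above a set limit in every replicate; inconclusive means mean reaches the limit but not every replicate does; inactive means mean below the limit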;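 further: luciferase carries N-glycosylation sites so blocking glycosylation raises the light; 0% = median of neutral control wells and 100% = median of 100 nM tunicamycin wells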
The depositor's hits bear a star; ? = inconclusive; . = not tested or not shown; ! = not active in a repeat.

SMILES	MITF TRPM1 inh	Wnt bcat act	MITF act	PfHsp90 yeast 2	NSD2 HMT inh	Glyco luc inh
Nc1nonc1C(=O)N/N=C/c1ccc([N+](=O)[O-])o1	14.8	6.8	-15.8	-22.0	8.1	29.8*
COc1ccc(CC[n+]2cc(/N=C(\C)[O-])on2)cc1OC	3.2	1.9	-3.6	3.3	-1.1	0.3
CC(=O)OC1C(=O)OCC23CCC4(C)OC4C2OC2CC(OC(=O)C=CC=CC(=O)OCCC1C)C3(C)C21CO1 (stereo not given)	83.4*	0.8	-82.4	131.0*	-1.7	-19.8
Cc1cccc(CN2CCCC(C(=O)c3ccc4c(c3)OCO4)C2)n1 (stereo not given)	4.7	-0.6	-9.1	-5.4	-1.8	0.0
Fc1ccc(C[n+]2c(-c3ccccc3)cc(-c3ccccc3)cc2-c2ccccc2)cc1	.	0.3	.	.	.	.
O=CC(Cl)P(=O)(N1CCOCC1)N1CCOCC1 (stereo not given)	4.7	-0.5	.	1.2	-2.9	0.9
Nc1ccccc1C(=O)OCCc1ccccc1	-82.8	67.6*	85.4*	-34.6	.	-13.8
CC[C@H](C)/C=C(C)/C=C/C1=CC2=C(Cl)C(=O)[C@](C)(OC(C)=O)C(=O)C2=CO1	.	.	.	105.1*	.	4.3
O=[N+]([O-])c1ccc(NC2CCCC2)c2ccncc12	-1.2	.	-3.0	-1.8	8.7	0.3
Cn1c(O)c(C(=Nc2ccc(F)cc2)c2ccccc2Cl)c(=O)n(C)c1=O	-3.8	0.4	.	106.2*	-3.2	3.4
Fc1cccc(F)c1-c1nc(-c2ccc(Cl)cc2)no1	-62.4	64.5*	.	-4.4	1.3	-0.9
CC(=O)OC1C(O)C(C)OC(OC2C(OC(=O)C3CCC4C(C3)OC3(CC(OC(=O)/C=C/c5ccccc5)C(C)CO3)C43CO3)OC(C)C(O)C2OC(C)=O)C1O (stereo not given)	87.0*	-25.9	.	-0.7	0.1	-18.0
CC(=O)OC1N=C(c2ccc(Cl)cc2)c2cc(Br)ccc2NC1=O (stereo not given)	3.4	-5.9	-2.4	-4.8	6.4	-1.0
CCOC(=O)c1c(-n2c(C)cc(C=C3C(=O)NC(=S)NC3=O)c2C)sc2c1CCCC2	64.5*	.	-62.4	108.6*	24.9	-1.3
C[C@H]1CCC/C=C/[C@@H]2C[C@H](O)C[C@H]2[C@H](O)/C=C/C(=O)O1	81.1*	-22.1	-81.0	0.9	.	-2.5
O=CNc1ccc(OP(=O)(Oc2ccccc2)Oc2ccccc2)cc1	-2.4	-4.1	4.3	-5.2	6.7	-2.3
Nc1ncnc2c1ccn2[C@@H]1O[C@H](CO)[C@@H](O)[C@H]1O	.	-1.6	.	0.0	.	-22.1
CC1OC(OC2CC(O)C3(CO)C4C(O)CC5(C)C(C6=CC(=O)OC6)CCC5(O)C4CCC3(O)C2)C(O)C(O)C1O (stereo not given)	86.7*	-25.2	-85.9	-10.0	.	-17.9
Cc1ccc(N2Cc3ccccc3-n3nncc3C2)cc1	.	1.9	.	.	.	.
C=CCn1c(O)c(C(C)=NCc2ccco2)c(=O)[nH]c1=O	-0.1	-0.9	4.2	-0.7	1.2	4.1
COC1C(C)OC(OC2CC(C)(O)Cc3cc4c(c(O)c32)C(=O)c2c(O)cc3c(c2C4=O)OC2OC3(C)C(O)C(N(C)C)C2O)C(OC)C1(C)OC (stereo not given)	63.8*	-10.4	-62.8	-38.0	.	-12.1
CC[C@@H]1c2ccccc2[C@@H]2CC[C@H]1N2c1ccccc1	.	-3.6	.	.	.	.
O=C(NCC1=C(c2cccc3ccccc23)C[C@@H]2CC[C@H]1N2Cc1ccco1)c1cccnc1	.	-1.1	.	.	.	-2.4
CC(O)C1C=CC=CC(=O)OC2CC3OC4C5OC5(C)CCC4(COC(=O)C4OC4(C)C(O)CO1)C2(C)C31CO1 (stereo not given)	69.5*	-24.6	-69.6	-4.3	-2.3	-19.3
Cc1cc(C(=O)Nc2ccccc2)nn1C(C)(C)C	-71.4	36.6*	.	-5.0	1.1	-2.6
SMILES	MITF TRPM1 inh	Wnt bcat act	MITF act	PfHsp90 yeast 2	NSD2 HMT inh	Glyco luc inh
O=[N+]([O-])c1c(Cl)c(Cl)c(Cl)c(Cl)c1Cl	8.7	0.9	-6.4	-4.7	-1.6	-0.5
Cc1ccc2c(c1N)C(=O)c1ccccc1C2=O	-95.0	44.3*	94.6*	-40.2	.	0.7
O=C1NC(=O)N(Cc2ccc(F)cc2)C(=O)/C1=C\c1ccc([N+](=O)[O-])s1	13.3	-0.8	.	101.2*	40.1	2.0
CCCCn1c(O)c(C(C)=NCc2ccco2)c(=O)[nH]c1=O	-4.8	45.1*	.	9.8	-3.0	1.9
CC(C)OCCCNC(=O)c1c(N)n(CC2CCCO2)c2nc3ccccc3nc12 (stereo not given)	0.7	-2.5	-1.5	2.4	98.5*	3.4
O=C1C2C3CCC(O3)C2C(=O)N1c1cccc(F)c1 (stereo not given)	.	-0.4	.	.	0.7	0.5
COc1ccc(CN2C(=O)NC(=O)/C(=C/c3ccc([N+](=O)[O-])s3)C2=O)cc1	7.8	-1.2	.	101.1*	35.6	3.8
O=P(N[C@@H](c1ccccc1)[C@@H]1C[C@H]1CO)(c1ccccc1)c1ccccc1	-0.9	3.7	0.9	-0.3	.	-2.1
O=C(CCl)Nc1nccs1	15.5	2.0	-14.1	16.0	-23.4	-4.0
C=C1C(=O)O[C@@H]2C[C@@H](C)[C@@H]3C=CC(=O)[C@@]3(C)[C@@H](O)[C@H]12	105.8*	-19.7	-105.5	13.8	.	-22.4
COC1=C(C)C(=O)C2=C(C1=O)C(CO)N1C(C#N)C3CC4C(C1C2N1CCOC41)N3C (stereo not given)	75.7*	-23.6	.	0.8	19.2	-8.0
COC(=O)C1=C(c2ccc(Cl)c(C(F)(F)F)c2)C[C@@H]2CC[C@H]1N2C(=O)NCc1ccc2c(c1)OCO2	1.9	57.4*	-0.4	14.5	.	-1.1
CCOc1ccc(-c2cc(C)[n+](CCO)c(-c3ccc(OCC)cc3)c2)cc1	62.8*	-0.4	-61.7	-2.5	1.9	0.9
Clc1ccc([C@H]2CC3CCC2N3)cn1 (stereo not given in full)	.	2.1	.	.	.	.
CC(=O)O[C@H]1CC[C@]2(C)C3CC[C@@]4(C)C(C[C@@H](O)[C@@H]4O)C3[C@@H](OC(C)=O)C[C@H]2C1 (stereo not given in full)	.	1.2	.	.	0.9	-0.7
Cc1ccc(-c2nc3ccccc3c(=O)n2-c2ccncc2)cc1	-14.8	.	12.1	17.8	-3.4	2.1
N#CC1C(C#N)C2CCC1C1C2N1c1ccccc1 (stereo not given)	6.6	47.1*	-6.8	1.1	-0.4	-1.2
Cc1ccc(C2(O)CCN3CCCCC32)cc1 (stereo not given)	3.0	.	.	-18.4	-5.2	1.5
N/C(=N/[N+](=O)[O-])N1CCN(C(=O)c2ccc(Cl)cc2)CC1	4.6	-0.2	-4.1	7.4	-0.5	0.3
CC[C@@H](O)C[C@H]1CCC[C@@]2(C[C@@H]3OC(=O)/C=C/[C@@](C)(O)[C@@H](O)[C@H](C)[C@@H](O)[C@H](OC4CCC(N(C)C)C(C)O4)[C@@H](O)[C@](C)(O)CCCCC/C=C/[C@@H]4CC(C)(C)O[C@@]4(O)C[C@H](O2)[C@H]3C)O1 (stereo not given in full)	75.8*	-2.1	.	-44.1	6.3	-4.4
CC(C)(C)C(O)C(Oc1ccc(Cl)cc1)n1cncn1 (stereo not given)	10.4	-2.3	-7.9	101.8*	.	-1.0
